Screening data (PubChem)
An excerpt weighted towards active compounds, which were near 6.1% of everything screened.
D1 antag: human D1 dopamine receptor antagonism; HEK293 TREx D1 cells, calcium flux, dopamine EC80; stronger effect = lower value; activity change, negative = inhibition, % at 10 µM; 360,000 compounds, 3.2% hits; in the data active means activity change below about -30%; further: on the % scale 0 is the no-effect control and ±100 the full control effect
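Kinetic fluorescence of a calcium dye serves as the read-out. D1-expressing Hek293 Trex cells, induced overnight at 30 C, are exposed to compound for 180 s before an EC80 dopamine addition, then read 180 s further.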
D1 agonist: activates the human D1 dopamine receptor | HEK293 T-REx D1 cells, calcium flux, agonist mode | 360,000 compounds, 1% hits | activation, % at 2 µM | P21728; in the data active means activation above about 30%; further: 0% is about no effect
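Tetracycline-induced HEK293 TREx D1 cells, force-coupled to calcium signalling, were dye-loaded with a no-wash calcium kit. Compound was pin-added after a 10 s baseline. Fluorescence was read kinetically at 1 cycle/s for 180 s, with calcium rises flagged as agonism.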
D1 PAM: human D1 dopamine receptor positive modulation | P21728 | HEK293 TREx D1 cells, calcium flux, dopamine EC20 potentiation | potentiation, % at 10 µM | 360,000 compounds, 0.036% hits; in the data active means potentiation above about 30%; further: 0% is about no effect
DRD3 antagonist: D3 dopamine receptor (human) antagonism; P35462; D3R cells, DiscoveRx beta-arrestin luminescence, antagonist mode; stronger effect = lower value; max response, negative = inhibition, %; 360,000 compounds, 2.5% hits; AID 652054; in the data active means max response below about -50%; inconclusive means no clear call, values can overlap the other calls; further: on the % scale 0 is the no-effect control and ±100 the full control effect
Target sequence (P35462 whole entry, looked up): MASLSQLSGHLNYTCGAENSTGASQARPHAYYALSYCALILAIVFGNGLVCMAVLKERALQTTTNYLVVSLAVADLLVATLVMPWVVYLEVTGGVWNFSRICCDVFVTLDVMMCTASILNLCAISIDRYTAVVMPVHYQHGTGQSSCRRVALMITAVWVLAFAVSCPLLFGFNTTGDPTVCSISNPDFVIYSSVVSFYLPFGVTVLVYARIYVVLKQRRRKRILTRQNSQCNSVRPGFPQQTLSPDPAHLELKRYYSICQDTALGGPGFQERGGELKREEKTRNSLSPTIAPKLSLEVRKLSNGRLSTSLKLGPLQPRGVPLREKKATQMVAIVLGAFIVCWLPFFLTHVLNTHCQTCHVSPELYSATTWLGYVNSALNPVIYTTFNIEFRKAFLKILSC
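Cells plated overnight at 1500 cells/well, then exposed to library compounds with dopamine controls for 90 minutes at 37 degrees C. DiscoveRx reagent added for 30–60 minutes at room temperature; luminescence read, quantitative HTS format.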
D3 ag: D3 dopamine receptor (human) agonism | P35462 | D3R DiscoveRx beta-arrestin cells, luminescence, 90 min | max activation, % | 410,000 compounds, 0.58% hits | AID 652048; in the data active means max activation above about 30%; further: 0% is about no effect
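Agonist mode: compounds and dopamine controls were applied to plated cells for 90 min at 37 degrees C after an overnight attachment at 1500 cells/well. Luminescent read-out followed 30 - 60 minutes at room temperature with DiscoveRx detection reagent.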
The depositor's hits bear a star; ? = inconclusive; . = no result shown; ! = not confirmed by another sample.

SMILES	D1 antag	D1 agonist	D1 PAM	DRD3 antagonist	D3 ag
CNC(=O)c1cccn(Cc2cccc(C(F)(F)F)c2)c1=O	-32*	2	-4	1	9
Fc1ccc(CNC2CN3CCC2CC3)cc1 (stereo not drawn)	9	15	-8	-18	0
Cc1cccc(Cn2cccc(C(=O)Nc3nnc(C)s3)c2=O)c1	.	-1	0	.	-8
CCN(CC)S(=O)(=O)c1ccc(NN=C(C#N)C#N)cc1	-8	37*	-4	3	10
COc1ccc(CN2CCCC(C(=O)c3sccc3C)C2)cc1O (stereo not drawn)	6	1	-9	-74*	-20
C[C@@H](N)[C@@H](O)c1ccccc1	.	.	.	.	7
O=[N+]([O-])c1cccc(CN2CC=C(c3ccc(F)cc3)CC2)c1	0	1	-2	-99*	-25
CCCCCCCCn1sccc1=O	.	2	-6	-81*	-75
N#CC1c2ccccc2C=CN1C(=O)c1ccc(N(CCCl)CCCl)cc1 (stereo not drawn)	.	.	.	-81*	-7
C[C@]12C[C@H]3S[C@H]3C[C@@H]1CC[C@@H]1[C@@H]2CC[C@]2(C)[C@@H](O)CC[C@@H]12	.	.	.	.	1
COc1ccc(CN2CCN(Cc3ccccc3F)CC2)cc1	-10	3	-2	-73*	-38
C[N+]1(C)[C@@H]2CC[C@H]1CC(OC(=O)[C@@H](CO)c1ccccc1)C2 (stereo partly drawn)	-1	3	-7	-28	-3
C[N+]1(CCF)[C@@H]2CC[C@H]1CC(OC(=O)C(O)(c1ccccc1)c1ccccc1)C2 (stereo partly drawn)	.	.	.	.	2
CCOC(=O)C1(c2ccccc2)CCN(CCC(=O)Nc2cccc(Br)c2)CC1	-23	5	-3	-87*	-27
C/C(=N\N1CCCCCC1)c1c(O)n(-c2ccc(C)cc2)c(=O)[nH]c1=O	-40*	3	-4	-5	-1
O=c1[nH]c(O)c(/C=C2/C=CC(c3cc(Cl)ccc3Cl)=N2)c(=O)[nH]1	-7	73*	6	-15	-6
COC(=O)C1=C(c2c(C)noc2C)C[C@@H]2CC[C@H]1N2C(=O)NC(C)C	7	0	-1	5	0
O=C(COC(=O)Cc1ccccc1)NC12CC3CC(CC(C3)C1)C2	10	-1	0	18	12
COc1ccccc1N1CCN(Cc2c(F)cccc2Cl)CC1	4	3	-4	0	-3
CCc1ccc(CN2CCN(Cc3cc(Br)ccc3O)CC2)cc1	9	-2	0	-80*	-17
Cc1cc(C)cc(NC(=O)CN2C(=O)CN=C(c3ccccc3)c3cc(Cl)ccc32)c1	-7	3	-1	.	7
COc1cc(O)c(C(=O)O)c(-c2cc(O)c(O)cc2C)c1	-31*	1	0	17	8
Cc1cccc(-n2c(/C=C/c3c[nH]c4ccccc34)nc3ccccc3c2=O)c1	-6	8	3	.	17
CN1CCN(c2ccc([N+](=O)[O-])c(N)c2)CC1	15	6	-2	-25	2
c1ccc2c(CN3CCN(C4CCCCC4)CC3)c[nH]c2c1	-12	6	-3	-67*	-13
SMILES	D1 antag	D1 agonist	D1 PAM	DRD3 antagonist	D3 ag
CN(C)CCc1c[nH]c2cccc(OP(=O)(O)O)c12	.	.	.	.	7
O=c1[nH]c2ccccc2n1C1CCN(C(c2cc3ccccc3o2)c2nnnn2-c2ccc3c(c2)OCCO3)CC1 (stereo not drawn)	.	.	.	83	43*
OC(CN1CCC(c2c[nH]c3ccccc23)CC1)C(F)(F)F (stereo not drawn)	-41*	4	-9	-63*	-6
CCCCn1c(O)c(C(CC)=NCc2ccc3c(c2)OCO3)c(=O)[nH]c1=O	-34*	1	-1	11	3
CCOc1cc2c(cc1OCC)-n1cccc1C(c1ccc(F)c(OC)c1)NC2 (stereo not drawn)	-43*	66*	-6	-1	0
O=C(OCCN1CCCCC1)C(O)(c1ccccc1)c1ccccc1	.	.	.	.	-9
Cc1ccc2c(c1)[C@]13CCCC[C@@H]1[C@H](C2)N(C)CC3	.	.	.	.	7
Cc1ccc(-n2cc(CNC(C)Cc3cnccn3)c(-c3cccc(C)c3)n2)cc1 (stereo not drawn)	35	37*	-3	10	-6
O=C(COc1cc(Cl)ccc1Cl)Nc1ccc(Cl)cc1C(=O)c1ccccc1	11	-3	1	.	-9
C=CCN=C=S	.	.	.	.	-15
CCOC(=O)[C@]12Cc3ccc(C)cc3[C@H]1N(C1CCCCC1)C(=O)c1cc(OC)ccc12	.	.	.	?	-10
CCOc1ccc(N2C(=O)NC(=O)/C(=C\c3ccc(N4CCCCC4)o3)C2=O)cc1	0	85*	2	3	5
CC(C)(C)n1nnnc1C(c1cc2ccccc2o1)N1CCC2(CC1)C(=O)NCN2c1ccccc1 (stereo not drawn)	.	.	.	-99*	-13
Nc1cc(Cl)c2nonc2c1[N+](=O)[O-]	-32*	1	0	-58*	-15
CCCC[N+]12C3C[C@H](C4[C@H](O)[C@]5(C[C@@H]41)c1ccccc1N(C)[C@@H]35)[C@H](CC)[C@H]2O (stereo partly drawn)	7	-1	3	-2	-12
COc1cc(CC(C)N)cc2c1OCO2 (stereo not drawn)	.	.	.	.	-7
Cn1c(O)c(C=NCCCN2CCCC2=O)c(=O)n(C)c1=O	-28	0	-4	-65*	0
COc1cc2[nH]c(=O)n(-c3ccc(C)cc3)c(=O)c2cc1OC	-44*!	1	1	-21	7
O=S1(=O)N(Cc2ccccc2Cl)CCCN1Cc1ccccc1Cl	-3	19	3	.	-5
Cc1ccc(C(C)C)c(OCC(=O)N2CCN(CCc3ccncc3)CC2)c1	-13	-2	-1	.	-8
CC(=O)O[C@H]1C[C@H](O[C@H]2[C@@H](O)C[C@H](O[C@H]3[C@@H](O)C[C@H](O[C@H]4CC[C@@]5(C)[C@H](CC[C@@H]6[C@@H]5C[C@@H](O)[C@]5(C)[C@@H](C7=CC(=O)OC7)CC[C@]65O)C4)O[C@@H]3C)O[C@@H]2C)O[C@H](C)[C@H]1O[C@@H]1O[C@H](CO)[C@@H](O)[C@H](O)[C@H]1O	.	.	.	.	3
O=C(COc1ccc(Br)cc1)Nc1ccc(Cl)cc1C(=O)c1ccccc1	3	3	1	.	4
Cc1ccccc1CN1Cc2cnnn2-c2ccccc2C1C#N (stereo not drawn)	.	.	.	-115*	-66
Oc1c(Cl)cc(Cl)cc1CN1CCN(Cc2ccccc2)CC1	-19	3	-11	-51*	-39
CC(C)(C)P(=O)(N1CCOCC1)N1CCOCC1	-4	3	0	1	14
SMILES	D1 antag	D1 agonist	D1 PAM	DRD3 antagonist	D3 ag
Cc1ccc(-n2c(/C=C/c3ccccc3)nc3ccccc3c2=O)cc1Cl	-11	-2	-1	.	-1
COc1ccccc1N=Cc1c(O)n(C)c(=O)n(C)c1=O	-35*	2	0	-10	0
COc1ccc(OC)c(-n2c(O)c(/C=C3\C=Nc4ccccc43)c(=O)[nH]c2=O)c1	8	2	1	-2	6
CCCCCCC(C)(C)c1ccc([C@@H]2C[C@H](O)CC[C@H]2CCCO)c(O)c1	26	9	-3	102	70*
CC(C)C[C@H](NC(=O)[C@@H]1CCCN1C(=O)[C@@H](N)Cc1ccc(O)cc1)C(=O)NCC(N)=O	-37*	1	7	5	10
Cc1ccccc1OCC(=O)N1CCN(CCc2ccccn2)CC1	4	-1	1	.	-1
[Cl-].[Cl-].[Hg+2]	.	.	.	.	-25
COc1cc(Br)cc(CN2CCN(C)CC2)c1O	-4	3	-7	?	-57
C[C@@H]1CC2C3CC=C4C[C@@H](O)CC[C@]4(C)C3CC[C@]2(C)[C@H]1O (stereo partly drawn)	.	.	.	8	5
